Measured potencies and affinities stand elsewhere.

What is called Inhibition is the change of the read-out against control, counted positive when it falls.

The subject of this assay is Escherichia coli. The conditions noted are these: Concentration 20 uM; ASSAY_TEST Inhibition of Bacterial Growth; detection method Absorption (OD600); MEDIA CAMHB; plate type 384well; NBS; CORNING #3640; time 18 hr.
Regarding `C[N+]1(CCC(C(N)=O)(c2ccccc2)c2ccccc2)CCCCC1.[Br-]` [FENPIVERINIUM BROMIDE], the Inhibition was -0.64%.
As to `CN(C)CCc1c[nH]c2ccc(C[C@H]3COC(=O)N3)cc12` [ZOLMITRIPTAN], the Inhibition amounted to 7.38%.
In the case of `C[C@]12CC[C@H](O)CC1=CC[C@@H]1[C@@H]2CC[C@]2(C)C(=O)CC[C@@H]12` [PRASTERONE] it was 2.6%; in that of `CC(=O)OCC[N+](C)(C)C.[Cl-]` [ACETYLCHOLINE CHLORIDE], 4.11%.
In the case of `CCN(C(C)=O)c1cccc(-c2ccnc3c(C#N)cnn23)c1` [ZALEPLON] it was 4.96%; in that of `COC(=O)N1CCN(C(=O)Cc2ccc(Cl)c(Cl)c2)C(CN2CCCC2)C1.O=C(O)/C=C/C(=O)O` (centres undefined), 2.23%; in that of `C[C@]12CC(C=O)=C(O)C[C@@H]1CC[C@@H]1[C@@H]2CC[C@@]2(C)[C@H]1CC[C@]2(C)O`, 7.86%.
For the compound `C[C@H](CCC(=O)O)[C@H]1CC[C@H]2[C@@H]3[C@@H](O)C[C@@H]4C[C@H](O)CC[C@]4(C)[C@H]3CC[C@]12C` [URSODIOL], the Inhibition is given as 2.26%.
On to `Nc1nc(F)nc2c1ncn2[C@@H]1O[C@H](CO)[C@@H](O)[C@@H]1O` [FLUDARABINE], for which the Inhibition came to 42.2%.
The figure for `C#C[C@]1(OC(C)=O)CC[C@H]2[C@@H]3CCC4=CC(=O)CC[C@@H]4[C@H]3CC[C@@]21C` [NORETHINDRONE ACETATE] is -1.23%; for `c1ccc(Cn2ccnc2)cc1` it is -1.92%; for `O=C(O)CCCc1ccc(N(CCCl)CCCl)cc1` [CHLORAMBUCIL] it is 8.33%.
On to `COc1ccc2[nH]cc(CCN)c2c1` [5-METHOXYTRYPTAMINE], for which the Inhibition is given as -0.18%.
For `CC[C@@H]1/C=C/C=C/C[C@H](C)[C@@H](O)[C@](C)(O)C(=O)[C@H](C)[C@@H](O)[C@H](C)C(=O)[C@H](C)[C@@H](O)[C@H](C)/C=C/C(=O)O[C@H]2[C@@H](C)[C@@H](CC1)O[C@@]1(CC[C@@H](C)[C@@H](C[C@H](C)O)O1)[C@@H]2C`, the Inhibition was determined as 0.23%.
`Cl.O.Oc1cc2c(cc1O)[C@H]1c3ccccc3CN[C@@H]1CC2`: the Inhibition was found to be 6.66%.
As to `Oc1ncnc2[nH]ncc12` [ALLOPURINOL], the Inhibition is on record as 6.23%.
In the case of `CCOC(=O)c1ncn2c1CN(C)C(=O)c1cc(F)ccc1-2` [FLUMAZENIL] it was -2.76%; in that of `CC(C)N(CCC(C(N)=O)(c1ccccc1)c1ccccn1)C(C)C.O=P(O)(O)O` (centres undefined) [DISOPYRAMIDE PHOSPHATE], -2.32%; in that of `CC[C@@H](C(N)=O)N1CCCC1=O`, 0.96%.
For the compound `CN1C(=O)CN=C(c2ccccc2)c2cc([N+](=O)[O-])ccc21` [NIMETAZEPAM], the Inhibition worked out at 1.04%.
The figure for `Cc1ccc(-c2nc3ccc(C)cn3c2CC(=O)N(C)C)cc1.Cc1ccc(-c2nc3ccc(C)cn3c2CC(=O)N(C)C)cc1.O=C(O)C(O)C(O)C(=O)O` [ZOLPIDEM TARTRATE] is -2.63%; for `CC(=O)CC(c1ccccc1)c1c([O-])c2ccccc2oc1=O.[Na+]` (centres undefined) [WARFARIN SODIUM] it is -2.34%; for `CC(C)NCC(O)c1ccc(O)c(O)c1.Cl` (centres undefined) [ISOPROTERENOL HYDROCHLORIDE] it is -1.63%.
The figure for `COc1ccc2[nH]cc(C3=CCNCC3)c2c1.COc1ccc2[nH]cc(C3=CCNCC3)c2c1.O=C(O)CCC(=O)O` is 5.51%.
Turning to `Cl.Cl.OCCN1CCN(CCCN2c3ccccc3Sc3ccc(C(F)(F)F)cc32)CC1` [FLUPHENAZINE HYDROCHLORIDE], the Inhibition is -6.08%.
With `CN(C)CCc1c[nH]c2ccc(Cn3cncn3)cc12.O=C(O)c1ccccc1` [RIZATRIPTAN BENZOATE], the Inhibition was -5.47%.
On to `CNCCC(Oc1ccc(C(F)(F)F)cc1)c1ccccc1.Cl` (centres undefined) [FLUOXETINE HYDROCHLORIDE], for which the Inhibition came out at 2.53%.
Consider `CCC(COC(=O)c1cc(OC)c(OC)c(OC)c1)(c1ccccc1)N(C)C.O=C(O)/C=C\C(=O)O` (centres undefined), for which the Inhibition came to 7.24%.
As to `CN1CCN2c3ncccc3Cc3ccccc3C2C1` (centres undefined) [MIRTAZAPINE], the Inhibition is on record as -1.97%.
`COc1cc2c(cc1OC)[C@@]13CCN4CC5=CCO[C@H]6CC(=O)N2[C@H]1[C@H]6[C@H]5C[C@H]43` [BRUCINE]: the Inhibition is -1.43%.
`CC[N+](C)(C)c1cccc(O)c1.[Cl-]` [EDROPHONIUM CHLORIDE]: the Inhibition is on record as 2.93%.
`Cl.NCCc1ccc(O)c(O)c1` [DOPAMINE HYDROCHLORIDE]: the Inhibition is -5.62%.
Take `Cc1ccnc2c1NC(=O)c1cccnc1N2C1CC1` [NEVIRAPINE]: the Inhibition is -0.52%.
In the case of `Cc1nnc2n1-c1ccc(Cl)cc1C(c1ccccc1)=NC2` [ALPRAZOLAM] it was 0.08%.
